Results filed as inconclusive are left out. Calls of active or inactive are those of the source. Unless noted, the call rests on the fitted dose curve; in most records, active means well fitted curve in the direction sought with a large enough effect in the repeat runs; inconclusive means weak or mixed curves; inactive means no such curve, though single readings can be large; an effect the other way counts as inactive or inconclusive.
What was measured:
[1] = target: Aromatase (Homo sapiens) (UniProt P11511); assay: qHTS assay to identify aromatase inhibitors (AID 743083); further: nearly all actives have a fitted effect of over 55% in size; further: potency means the concentration at half of the fitted maximal effect
[2] = qHTS assay to test for compound auto fluorescence at 460 nm (blue) in HEK293 cells (AID 720678)
In short: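 Cells were seeded and left to adhere for 4-5 hr at 37C. Compounds were then pin-transferred. After an overnight incubation at 37C under 5% CO2, intrinsic fluorescence at 405/460 nm was measured and referenced to triamterene.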

[3] = qHTS assay to test for compound auto fluorescence at 590 nm (red) in HEK293 cells (AID 720679)
In short: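 Each well held 2,000 HEK293 cells in medium containing 10% dialyzed FBS. Following 4-5 hr attachment at 37C, 23 nL test compound or DMSO was added; plates sat overnight, and red fluorescence (540/590nm) was recorded.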

[4] = qHTS assay to test for compound auto fluorescence at 460 nm (blue) in HEK293 cell free culture (AID 720681)
In short: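 Test compounds were pinned into cell-free culture medium (DMEM with 10% FBS) and fluorescence was read directly at Ex/Em 405/460 nm. Signals were expressed as fluorescence equivalents of triamterene, with DMSO vehicle as control.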

[5] = qHTS assay to test for compound auto fluorescence at 590 nm (red) in HEK293 cell free culture (AID 720683)
In short: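 Tox21 10K library compounds were pinned into cell-free DMEM with 10% FBS and fluorescence was read at excitation 540 nm. Activity is expressed as Rose Bengal sodium equivalency.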

[6] = qHTS assay to test for compound auto fluorescence at 460 nm (blue) in HepG2 cell free culture (AID 720685)
In short: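 Compound (23 nL) or DMSO pinned into cell-free MEM with 10% FBS; blue fluorescence read at 405/460 nm excitation/emission, expressed as auto-fluorescence equivalency to triamterene.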

[7] = qHTS assay to test for compound auto fluorescence at 535 nm (green) in HepG2 cell free culture (AID 720686)
[8] = qHTS assay for small molecule agonists of the p53 signaling pathway - cell viability (AID 651633; calls by dose curve;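 further: p53RE-bla HCT reporter cells with a stable beta-lactamase p53 reporter; series mostly up to about 83 µM; nearly all actives have a fitted effect of over 30% in size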)
In short: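 p53RE-bla cells, seeded at 4,000 per well and rested 5 h at 37 C/5% CO2, received compounds in DMSO for 16 h at 37 C. CellTiter-Glo was then added, and luminescence was read after 30 min at room temperature to gauge cytotoxicity.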

[9] = qHTS assay for small molecules that induce genotoxicity in human embryonic kidney cells expressing luciferase-tagged ATAD5 - cell viability (AID 651634; calls by dose curve; further: nearly all actives have a fitted effect of over 25% in size)
In short: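 Cytotoxicity counterscreen in HEK293T cells bearing an ATAD5-luciferase reporter: live-cell protease activity measured by CellTiter-Fluor fluorescence after 15.5 hr compound exposure.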

[10] = qHTS assay to identify small molecule antagonists of the glucocorticoid receptor (GR) signaling pathway - cell viability counter screen (AID 720693); further: nearly all actives have a fitted effect of over 55% in size
[11] = qHTS assay to identify small molecule antagonists of the androgen receptor (AR) signaling pathway - cell viability counter screen (AID 743033; further: nearly all actives have a fitted effect of over 45% in size)
[12] = qHTS assay to identify small molecule antagonists of the androgen receptor (AR) signaling pathway using the MDA cell line - cell viability counter screen (AID 743041; further: nearly all actives have a fitted effect of over 45% in size)
In short: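 Viability counter screen run alongside the AR antagonist reporter: cells seeded 5 h before compound, R1881 added, 16 h incubation at 37C without CO2, fluorescent CellTiter-Fluor signal quantified.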

[13] = qHTS assay to identify small molecule antagonists of the thyroid receptor (TR) signaling pathway (AID 743065); further: nearly all actives have a fitted effect of over 55% in size; further: potency means the concentration at half of the fitted maximal effect
In short: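 GH3.TRE-Luc rat pituitary cells carrying two TR response elements driving luciferase were plated for 4 h, given compound plus 1 nM T3 (final), and incubated 23.5 h at 37 C. ONE-Glo luminescence measured reporter inhibition; CellTiter-Fluor fluorescence tracked cytotoxicity.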

[14] = tested on: thyroid hormone receptor (rat, GH3 cells); assay: qHTS assay to identify small molecule agonists of the thyroid receptor (TR) signaling pathway (AID 743066; calls by dose curve)
[15] = qHTS assay to identify small molecule antagonists of the estrogen receptor alpha (ER-alpha) signaling pathway - cell viability counter screen (AID 743074; calls by dose curve;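 further: HEK293 cells carrying ER-alpha-UAS-bla reporter stimulated with 17beta-estradiol; nearly all actives have a fitted effect of over 45% in size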)
[16] = qHTS assay to identify small molecule antagonists of the estrogen receptor alpha (ER-alpha) signaling pathway using the BG1 cell line - cell viability counter screen (AID 743081);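 further: compound given together with 17beta-estradiol as the ER stimulus; series mostly up to about 70 µM; nearly all actives have a fitted effect of over 45% in size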
[17] = qHTS assay to identify small molecule that activate the aryl hydrocarbon receptor (AhR) signaling pathway - cell viability counter screen (AID 743086)
In short: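 HepG2-AhR-luc (HG2L7.5c1) cells, 4000/well, were preincubated 5 h at 37C, exposed to compound in qHTS format for 24 hr at 37C, then given CellTiter-Fluor for 30 min; viability was read as fluorescence in the reporter wells.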

[18] = qHTS assay to identify small molecule phospholipidosis (PLD) inducers (AID 1259344; active means well fitted curve in the direction sought with a large enough effect; an effect the other way counts as inactive or inconclusive)
In short: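 HepG2 cells grown on collagen I take up LipidTOX Red while exposed to compound for 24 h; after fixation they are imaged at 20x and pit metrics are extracted.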

[19] = qHTS assay to identify aromatase inhibitors - cell viability counter screen (AID 743084);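 further: cells stimulated with testosterone during compound exposure; nearly all actives have a fitted effect of over 55% in size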
[20] = target: Nuclear receptor subfamily 1 group I member 2 (Rattus norvegicus) (UniProt Q9R1A7); assay: Rat pregnane X receptor (rPXR) activation by small molecules, qHTS assay (AID 1346983); details: rPXR luciferase reporter cells, One-Glo luminescence, 24 h; max activation: stronger effect = higher value; further: nearly all actives have a fitted effect of over 20% in size; further: potency means the concentration at half of the fitted maximal effect
In short: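 Cell-based rPXR luciferase reporter assay, 2,000 cells per well, rested 5hr at 37 C before compound addition in DMSO, then 24 hr at 37 C. One-Glo reagent was added and luminescence read after 30 min at room temperature.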
On the % scale 0 is the no-effect control and ±100 the full control effect.

Chain of Aromatase (Homo sapiens) (P11511 whole entry, looked up): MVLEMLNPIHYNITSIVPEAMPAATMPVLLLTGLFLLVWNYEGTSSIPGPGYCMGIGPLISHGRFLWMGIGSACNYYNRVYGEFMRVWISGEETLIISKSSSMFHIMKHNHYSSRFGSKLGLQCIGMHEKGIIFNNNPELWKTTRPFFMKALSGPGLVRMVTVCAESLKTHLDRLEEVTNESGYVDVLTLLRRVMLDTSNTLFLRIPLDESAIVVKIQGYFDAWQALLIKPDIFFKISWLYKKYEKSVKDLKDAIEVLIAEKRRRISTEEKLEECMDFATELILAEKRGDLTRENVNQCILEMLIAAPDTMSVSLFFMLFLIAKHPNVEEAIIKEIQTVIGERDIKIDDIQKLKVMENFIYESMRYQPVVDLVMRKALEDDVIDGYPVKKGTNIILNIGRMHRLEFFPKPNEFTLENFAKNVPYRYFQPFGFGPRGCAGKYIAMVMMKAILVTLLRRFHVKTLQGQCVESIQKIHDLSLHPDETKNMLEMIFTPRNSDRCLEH
Chain of Nuclear receptor subfamily 1 group I member 2 (Rattus norvegicus) (Q9R1A7 whole entry, looked up): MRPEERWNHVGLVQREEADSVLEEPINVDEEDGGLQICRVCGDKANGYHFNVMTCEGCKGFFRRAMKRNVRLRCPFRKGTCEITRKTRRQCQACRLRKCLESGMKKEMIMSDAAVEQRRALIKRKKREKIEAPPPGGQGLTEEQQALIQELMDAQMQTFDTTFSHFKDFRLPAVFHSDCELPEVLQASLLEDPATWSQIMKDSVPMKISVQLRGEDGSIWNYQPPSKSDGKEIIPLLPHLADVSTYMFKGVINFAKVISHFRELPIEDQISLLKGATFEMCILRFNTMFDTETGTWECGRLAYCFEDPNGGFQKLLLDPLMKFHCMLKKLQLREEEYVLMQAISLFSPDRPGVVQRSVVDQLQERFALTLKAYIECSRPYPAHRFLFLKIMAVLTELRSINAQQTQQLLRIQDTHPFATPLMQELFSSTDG

Cc1cccc(C)c1
inactive: Potency [1]

c1ccc2c(c1)ccc1ncccc12
inactive: Potency [1]

N#CC1(O)CCCCC1
inactive: Potency [1]

Cc1cc([N+](=O)[O-])ccc1N
inactive: Potency [1]

Cc1ccc2ccccc2c1C
inactive: Potency [2] | outcome [3] | Potency [4] | outcome [5] | Potency [6] | Potency [7]

NC(=Nc1ccccc1)Nc1ccccc1
active: Potency [1] 23.7 µM

Nc1ccc(N)c2ccccc12
active: Potency [1] 3.06 µM

O=C(O)/C=C\C(=O)O
inactive: Potency [8] | Potency [9] | Potency [2] | outcome [3] | Potency [4] | outcome [5] | Potency [6] | Potency [7] | Potency [10] | Potency [11] | Potency [12] | Potency [13] | Potency [14] | Potency [15] | Potency [16] | Potency [17] | Potency [18]

CCCCCCCCCc1ccc(OCCOCCO)cc1
active: Potency [1] 21.1 µM

ClC(Cl)(Cl)c1ccc(C(Cl)(Cl)Cl)cc1
inactive: Potency [1]

Cc1ccc([N+](=O)[O-])cc1N
inactive: Potency [1]

N#CCCNCCC#N
inactive: Potency [1]

O=[N+]([O-])c1ccccc1Cl
inactive: Potency [2] | outcome [3] | Potency [4] | outcome [5] | Potency [6] | Potency [7] | Potency [13] | Potency [1]

O=C(O)/C=C/C(=O)O
inactive: Potency [8] | Potency [9] | Potency [2] | outcome [3] | Potency [4] | outcome [5] | Potency [6] | Potency [7] | Potency [10] | Potency [11] | Potency [12] | Potency [13] | Potency [14] | Potency [15] | Potency [16] | Potency [17]

Cc1ccc(O)cc1C
inactive: Potency [2] | outcome [3] | Potency [4] | outcome [5] | Potency [6] | Potency [7] | Potency [14] | Potency [1]

Clc1nc(Cl)c(Cl)c(Cl)c1Cl
inactive: Potency [1]

Cc1ccc([N+](=O)[O-])c(C)c1
inactive: Potency [1]

O=C1OC(=O)c2c(Br)c(Br)c(Br)c(Br)c21
inactive: Potency [1]

O[C@H]1[C@H]2[C@H](O)CCCN2C[C@H]1O
inactive: Potency [8] | Potency [9] | Potency [2] | outcome [3] | Potency [4] | outcome [5] | Potency [6] | Potency [7] | Potency [10] | Potency [11] | Potency [12] | Potency [13] | Potency [14] | Potency [15] | Potency [1] | Potency [19] | Potency [17] | Potency [18] | max activation [20] -2.82%

CN1[C@H]2CC[C@@H]1[C@@H](C(=O)O)[C@@H](OC(=O)c1ccccc1)C2
inactive: Potency [8] | Potency [9] | Potency [2] | outcome [3] | Potency [4] | outcome [5] | Potency [6] | Potency [7] | Potency [10] | Potency [11] | Potency [12] | Potency [13] | Potency [14] | Potency [15] | Potency [16] | Potency [1] | Potency [19] | Potency [17] | Potency [18] | max activation [20] -2.75%

C[N+]1(C)[C@@H]2CC[C@H]1CC(OC(=O)c1c[nH]c3ccccc13)C2 (some centres not stated)
inactive: Potency [8] | Potency [9] | Potency [2] | outcome [3] | Potency [4] | outcome [5] | Potency [6] | Potency [7] | Potency [10] | Potency [11] | Potency [12] | Potency [13] | Potency [14] | Potency [15] | Potency [16] | Potency [1] | Potency [19] | Potency [17] | Potency [18] | max activation [20] -3.92%

C[C@]12CCC(=O)C=C1C=C[C@@H]1[C@@H]2CC[C@@]2(C)[C@H]1CC[C@@]2(O)CCC(=O)O
inactive: Potency [8] | Potency [9] | Potency [2] | outcome [3] | Potency [4] | outcome [5] | Potency [6] | Potency [7] | Potency [10] | Potency [11] | Potency [12] | Potency [13] | Potency [14] | Potency [16] | Potency [1] | Potency [19] | Potency [17] | Potency [18] | max activation [20] 4.24%

CC(=O)Oc1ccc2c3c1O[C@H]1[C@@H](OC(C)=O)C=C[C@H]4[C@@H](C2)N(C)CC[C@@]341
inactive: Potency [8] | Potency [9] | Potency [2] | outcome [3] | Potency [4] | outcome [5] | Potency [6] | Potency [7] | Potency [10] | Potency [11] | Potency [12] | Potency [13] | Potency [14] | Potency [15] | Potency [16] | Potency [1] | Potency [19] | Potency [17] | Potency [18] | max activation [20] 0.899%

CCC1(c2cnc[nH]2)Cc2ccccc2C1
active: Potency [1] 26.6 µM
inactive: Potency [8] | Potency [9] | Potency [2] | outcome [3] | Potency [4] | outcome [5] | Potency [6] | Potency [7] | Potency [10] | Potency [11] | Potency [12] | Potency [13] | Potency [14] | Potency [15] | Potency [16] | Potency [19] | Potency [17] | Potency [18]

O=C1CCCCC1CN1CCCCC1 (configuration not stated)
inactive: Potency [8] | Potency [9] | Potency [2] | outcome [3] | Potency [4] | outcome [5] | Potency [6] | Potency [7] | Potency [10] | Potency [11] | Potency [12] | Potency [13] | Potency [14] | Potency [15] | Potency [16] | Potency [1] | Potency [19] | Potency [17] | Potency [18] | max activation [20] -4.76%

C/C(=C\c1csc(C)n1)[C@@H]1C[C@@H]2O[C@]2(C)CCC[C@H](C)[C@H](O)[C@@H](C)C(=O)C(C)(C)[C@@H](O)CC(=O)O1
active: Potency [13] 0.0106 µM | Potency [20] 10 µM
inactive: Potency [8] | Potency [2] | outcome [3] | Potency [4] | outcome [5] | Potency [6] | Potency [7] | Potency [10] | Potency [12] | Potency [14] | Potency [16] | Potency [1] | Potency [19] | Potency [17] | Potency [18]

CCCC(C)(COC(N)=O)COC(=O)NC1CC1 (configuration not stated)
inactive: Potency [8] | Potency [9] | Potency [2] | outcome [3] | Potency [4] | outcome [5] | Potency [6] | Potency [7] | Potency [10] | Potency [11] | Potency [12] | Potency [13] | Potency [14] | Potency [15] | Potency [16] | Potency [1] | Potency [19] | Potency [17] | Potency [18] | max activation [20] -2.91%
